Laboratory results published in PubChem BioAssay (Tox21).
Records with an inconclusive call do not appear. Values without a mark were called inactive. Active and inactive are the calls of the source.

Each molecule was assayed against Glucocorticoid receptor (Homo sapiens) (UniProt P04150) (assay: qHTS assay to identify small molecule agonists of the glucocorticoid receptor (GR) signaling pathway (AID 720691; active = well fitted activation curve with a large enough effect in the signal ratio in the repeat runs, not every such curve was filed as active; the % refers to the signal ratio)). Settings: GR-bla HeLa, beta-lactamase reporter ratio, 18 h; series mostly up to 62.4 µM; activation: at the top concentration.
Summary of the method: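 Fluorescence intensity from LiveBLAzer B/G FRET substrate (2 h, room temperature) reports beta-lactamase expression driven by the glucocorticoid response element in GR-bla HeLa cells after 18 h compound exposure at 37 C.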
% is set by controls: 0 for no effect and ±100 for the full control effect.

Glucocorticoid receptor (Homo sapiens), sequence (P04150 whole entry, looked up): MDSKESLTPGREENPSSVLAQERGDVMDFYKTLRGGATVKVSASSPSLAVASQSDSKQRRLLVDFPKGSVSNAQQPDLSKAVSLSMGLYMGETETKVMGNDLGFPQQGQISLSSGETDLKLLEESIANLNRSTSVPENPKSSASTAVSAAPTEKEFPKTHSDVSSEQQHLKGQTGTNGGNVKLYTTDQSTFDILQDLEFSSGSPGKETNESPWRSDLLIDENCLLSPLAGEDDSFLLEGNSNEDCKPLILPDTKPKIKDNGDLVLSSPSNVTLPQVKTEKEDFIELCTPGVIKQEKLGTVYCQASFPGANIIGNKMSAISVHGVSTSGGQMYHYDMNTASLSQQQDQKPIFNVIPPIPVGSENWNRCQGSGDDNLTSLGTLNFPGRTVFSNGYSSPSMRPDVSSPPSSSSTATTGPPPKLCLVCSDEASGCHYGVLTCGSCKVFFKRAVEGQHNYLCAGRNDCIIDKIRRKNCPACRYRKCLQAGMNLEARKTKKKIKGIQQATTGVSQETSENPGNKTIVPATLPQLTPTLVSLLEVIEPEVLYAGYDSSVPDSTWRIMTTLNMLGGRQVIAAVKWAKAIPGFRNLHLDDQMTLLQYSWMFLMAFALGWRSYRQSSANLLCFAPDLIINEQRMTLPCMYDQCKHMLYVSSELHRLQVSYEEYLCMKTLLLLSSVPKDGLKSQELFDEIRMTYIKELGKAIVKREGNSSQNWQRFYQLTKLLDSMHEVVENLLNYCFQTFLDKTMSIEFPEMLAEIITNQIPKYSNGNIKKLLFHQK

| SMILES | activation | Potency |
| --- | --- | --- |
| Nc1ccn([C@@H]2O[C@H](CO)[C@@H](O)C2(F)F)c(=O)n1 | 0.887% |  |
| C=COC(=O)C(C)(CC)CCC(C)C (configuration not stated) | -0.422% |  |
| CN(C)CCN(C)CCN(C)C | 0.899% |  |
| CC(C)CC(C)(N)C#N (configuration not stated) | 3.08% [at 79.2 µM] |  |
| CO[C@@]1(NC(=O)C(C(=O)O)c2ccc(O)cc2)C(=O)N2C(C(=O)O)=C(CSc3nnnn3C)CO[C@@H]21 (some centres not stated) | -0.649% [at 29.2 µM] |  |
| COc1cc(C(=O)NCc2ccc(OCCN(C)C)cc2)cc(OC)c1OC | -2.22% [at 29.2 µM] |  |
| O=C(CO)[C@@H](O)[C@H](O)[C@H](O)CO |  | inactive |
| [O-][n+]1cccc(CO)c1 | -0.154% |  |
| CCCCCCCCCCCCCCCCCCO | 0.047% |  |
| OCCc1ccccn1 | -1.85% |  |
| COCCOC[C@H](CC1(C(=O)NC2CCC(C(=O)O)CC2)CCCC1)C(=O)Oc1ccc2c(c1)CCC2 (some centres not stated) | 0.441% |  |
| CC(=O)c1cnccn1 | 2.06% [at 79.2 µM] |  |
| CNC(=O)Nc1ccc(Cl)c(Cl)c1 | -6.52% |  |
| COC(=O)Nc1ccc(Cl)c(Cl)c1 | 3.31% |  |
| CCC(C(=O)NC(=O)NC(C)=O)c1ccccc1 (configuration not stated) | -1.14% |  |
| CCC(C)(CN(C)C)OC(=O)c1ccccc1 (configuration not stated) | 0.27% [at 29.2 µM] |  |
| Nc1ccn([C@@H]2O[C@H](CO)[C@@H](O)[C@@H]2O)c(=O)n1 | -4.11% |  |

These molecules were tested against Glucocorticoid receptor (Homo sapiens) (UniProt P04150) (assay: qHTS assay to identify small molecule antagonists of the glucocorticoid receptor (GR) signaling pathway (AID 720692; active = well fitted inhibition curve with a large enough effect in the signal ratio in the repeat runs, not every such curve was filed as active; the % refers to the signal ratio)). Settings: GR-bla HeLa, beta-lactamase FRET ratio, dexamethasone-stimulated, 18 h; series mostly up to 58.5 µM; activity change, negative = inhibition: at the top concentration.
Summary of the method: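 HeLa GR-bla cells; cmpd + dex 5 nM final, 18 h 37 C; LiveBLAzer B/G FRET substrate 2 h RT; fluorescence intensity read. Antagonist mode, qHTS.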

| SMILES | activity change, negative = inhibition | Potency |
| --- | --- | --- |
| CC1=NS(=O)(=O)c2cc(Cl)ccc2N1 | -6.23% |  |
| CN(C)CCN(C)CCN(C)C | -9.8% |  |
| CN(C)[C@@H]1C(=O)C(C(=O)NCN2CCCC2)=C(O)[C@@]2(O)C(=O)C3=C(O)c4c(O)cccc4[C@@](C)(O)C3C[C@@H]12 (some centres not stated) |  | inactive |
| O=C(CO)[C@@H](O)[C@H](O)[C@H](O)CO |  | inactive |
| CC1=NN(c2cccc(S(=O)(=O)O)c2)C(=O)C1 | 8.93% |  |
| CCCCc1nc(Cl)c(CO)n1Cc1ccc(-c2ccccc2-c2nn[nH]n2)cc1 | -20.4% |  |
| [O-][n+]1cccc(CO)c1 | -17.8% |  |
| CCCCCCCCCCCCCCCCCCO | -0.803% |  |
| OCCc1ccccn1 | -0.616% |  |
| COCCOC[C@H](CC1(C(=O)NC2CCC(C(=O)O)CC2)CCCC1)C(=O)Oc1ccc2c(c1)CCC2 (some centres not stated) | 0.55% |  |
| CC(=O)c1cnccn1 | 7.26% [at 78.9 µM] |  |
| CCCCc1ccc2c(n1)[C@@H](c1ccc(OC)cc1C[C@H](C)C(=O)O)[C@H](C(=O)O)[C@H]2c1ccc2c(c1)OCO2 | -2.11% |  |
| O=C(O)c1cc(C(=O)O)cc(C(=O)O)c1 | -0.37% [at 78.9 µM] |  |
| CCC(C(=O)NC(=O)NC(C)=O)c1ccccc1 (configuration not stated) | 6.81% |  |
| CCC(C)(CN(C)C)OC(=O)c1ccccc1 (configuration not stated) | 7.1% [at 27 µM] |  |
